Assay results published in the supplement of paper PMC11001985.
A number with no mark means an inactive call.

compound: C#CCNC(=O)CCSSCCC(=O)NCCc1ccc(C=O)c(C=O)c1; test: lysine labeling ratio R10:1 (500 µM / 50 µM probe), SILAC-ABPP in living cells; higher = lower intrinsic lysine reactivity toward the probe, active = 2 or less; conditions: HeLa; probe concentrations 500 vs 50 µM
How it was run: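 SILAC light and heavy living HeLa cells in PBS at room temperature were labelled with 50 µM or 500 µM of an alkyne-tagged, disulfide-linked lysine probe, with forward and reverse label swaps. Mixed lysates were clicked to biotin-azide, trypsin-digested, captured on neutravidin, DTT-released, alkylated and analysed by LC-MS/MS on a TIMS-TOF Pro. R is the filtered median high-probe/low-probe MS1 peptide ratio per lysine, then the median across forward and reverse replicates. Ratios are capped at 20.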

Sequence of UniProt Q15149 (Q15149 whole entry): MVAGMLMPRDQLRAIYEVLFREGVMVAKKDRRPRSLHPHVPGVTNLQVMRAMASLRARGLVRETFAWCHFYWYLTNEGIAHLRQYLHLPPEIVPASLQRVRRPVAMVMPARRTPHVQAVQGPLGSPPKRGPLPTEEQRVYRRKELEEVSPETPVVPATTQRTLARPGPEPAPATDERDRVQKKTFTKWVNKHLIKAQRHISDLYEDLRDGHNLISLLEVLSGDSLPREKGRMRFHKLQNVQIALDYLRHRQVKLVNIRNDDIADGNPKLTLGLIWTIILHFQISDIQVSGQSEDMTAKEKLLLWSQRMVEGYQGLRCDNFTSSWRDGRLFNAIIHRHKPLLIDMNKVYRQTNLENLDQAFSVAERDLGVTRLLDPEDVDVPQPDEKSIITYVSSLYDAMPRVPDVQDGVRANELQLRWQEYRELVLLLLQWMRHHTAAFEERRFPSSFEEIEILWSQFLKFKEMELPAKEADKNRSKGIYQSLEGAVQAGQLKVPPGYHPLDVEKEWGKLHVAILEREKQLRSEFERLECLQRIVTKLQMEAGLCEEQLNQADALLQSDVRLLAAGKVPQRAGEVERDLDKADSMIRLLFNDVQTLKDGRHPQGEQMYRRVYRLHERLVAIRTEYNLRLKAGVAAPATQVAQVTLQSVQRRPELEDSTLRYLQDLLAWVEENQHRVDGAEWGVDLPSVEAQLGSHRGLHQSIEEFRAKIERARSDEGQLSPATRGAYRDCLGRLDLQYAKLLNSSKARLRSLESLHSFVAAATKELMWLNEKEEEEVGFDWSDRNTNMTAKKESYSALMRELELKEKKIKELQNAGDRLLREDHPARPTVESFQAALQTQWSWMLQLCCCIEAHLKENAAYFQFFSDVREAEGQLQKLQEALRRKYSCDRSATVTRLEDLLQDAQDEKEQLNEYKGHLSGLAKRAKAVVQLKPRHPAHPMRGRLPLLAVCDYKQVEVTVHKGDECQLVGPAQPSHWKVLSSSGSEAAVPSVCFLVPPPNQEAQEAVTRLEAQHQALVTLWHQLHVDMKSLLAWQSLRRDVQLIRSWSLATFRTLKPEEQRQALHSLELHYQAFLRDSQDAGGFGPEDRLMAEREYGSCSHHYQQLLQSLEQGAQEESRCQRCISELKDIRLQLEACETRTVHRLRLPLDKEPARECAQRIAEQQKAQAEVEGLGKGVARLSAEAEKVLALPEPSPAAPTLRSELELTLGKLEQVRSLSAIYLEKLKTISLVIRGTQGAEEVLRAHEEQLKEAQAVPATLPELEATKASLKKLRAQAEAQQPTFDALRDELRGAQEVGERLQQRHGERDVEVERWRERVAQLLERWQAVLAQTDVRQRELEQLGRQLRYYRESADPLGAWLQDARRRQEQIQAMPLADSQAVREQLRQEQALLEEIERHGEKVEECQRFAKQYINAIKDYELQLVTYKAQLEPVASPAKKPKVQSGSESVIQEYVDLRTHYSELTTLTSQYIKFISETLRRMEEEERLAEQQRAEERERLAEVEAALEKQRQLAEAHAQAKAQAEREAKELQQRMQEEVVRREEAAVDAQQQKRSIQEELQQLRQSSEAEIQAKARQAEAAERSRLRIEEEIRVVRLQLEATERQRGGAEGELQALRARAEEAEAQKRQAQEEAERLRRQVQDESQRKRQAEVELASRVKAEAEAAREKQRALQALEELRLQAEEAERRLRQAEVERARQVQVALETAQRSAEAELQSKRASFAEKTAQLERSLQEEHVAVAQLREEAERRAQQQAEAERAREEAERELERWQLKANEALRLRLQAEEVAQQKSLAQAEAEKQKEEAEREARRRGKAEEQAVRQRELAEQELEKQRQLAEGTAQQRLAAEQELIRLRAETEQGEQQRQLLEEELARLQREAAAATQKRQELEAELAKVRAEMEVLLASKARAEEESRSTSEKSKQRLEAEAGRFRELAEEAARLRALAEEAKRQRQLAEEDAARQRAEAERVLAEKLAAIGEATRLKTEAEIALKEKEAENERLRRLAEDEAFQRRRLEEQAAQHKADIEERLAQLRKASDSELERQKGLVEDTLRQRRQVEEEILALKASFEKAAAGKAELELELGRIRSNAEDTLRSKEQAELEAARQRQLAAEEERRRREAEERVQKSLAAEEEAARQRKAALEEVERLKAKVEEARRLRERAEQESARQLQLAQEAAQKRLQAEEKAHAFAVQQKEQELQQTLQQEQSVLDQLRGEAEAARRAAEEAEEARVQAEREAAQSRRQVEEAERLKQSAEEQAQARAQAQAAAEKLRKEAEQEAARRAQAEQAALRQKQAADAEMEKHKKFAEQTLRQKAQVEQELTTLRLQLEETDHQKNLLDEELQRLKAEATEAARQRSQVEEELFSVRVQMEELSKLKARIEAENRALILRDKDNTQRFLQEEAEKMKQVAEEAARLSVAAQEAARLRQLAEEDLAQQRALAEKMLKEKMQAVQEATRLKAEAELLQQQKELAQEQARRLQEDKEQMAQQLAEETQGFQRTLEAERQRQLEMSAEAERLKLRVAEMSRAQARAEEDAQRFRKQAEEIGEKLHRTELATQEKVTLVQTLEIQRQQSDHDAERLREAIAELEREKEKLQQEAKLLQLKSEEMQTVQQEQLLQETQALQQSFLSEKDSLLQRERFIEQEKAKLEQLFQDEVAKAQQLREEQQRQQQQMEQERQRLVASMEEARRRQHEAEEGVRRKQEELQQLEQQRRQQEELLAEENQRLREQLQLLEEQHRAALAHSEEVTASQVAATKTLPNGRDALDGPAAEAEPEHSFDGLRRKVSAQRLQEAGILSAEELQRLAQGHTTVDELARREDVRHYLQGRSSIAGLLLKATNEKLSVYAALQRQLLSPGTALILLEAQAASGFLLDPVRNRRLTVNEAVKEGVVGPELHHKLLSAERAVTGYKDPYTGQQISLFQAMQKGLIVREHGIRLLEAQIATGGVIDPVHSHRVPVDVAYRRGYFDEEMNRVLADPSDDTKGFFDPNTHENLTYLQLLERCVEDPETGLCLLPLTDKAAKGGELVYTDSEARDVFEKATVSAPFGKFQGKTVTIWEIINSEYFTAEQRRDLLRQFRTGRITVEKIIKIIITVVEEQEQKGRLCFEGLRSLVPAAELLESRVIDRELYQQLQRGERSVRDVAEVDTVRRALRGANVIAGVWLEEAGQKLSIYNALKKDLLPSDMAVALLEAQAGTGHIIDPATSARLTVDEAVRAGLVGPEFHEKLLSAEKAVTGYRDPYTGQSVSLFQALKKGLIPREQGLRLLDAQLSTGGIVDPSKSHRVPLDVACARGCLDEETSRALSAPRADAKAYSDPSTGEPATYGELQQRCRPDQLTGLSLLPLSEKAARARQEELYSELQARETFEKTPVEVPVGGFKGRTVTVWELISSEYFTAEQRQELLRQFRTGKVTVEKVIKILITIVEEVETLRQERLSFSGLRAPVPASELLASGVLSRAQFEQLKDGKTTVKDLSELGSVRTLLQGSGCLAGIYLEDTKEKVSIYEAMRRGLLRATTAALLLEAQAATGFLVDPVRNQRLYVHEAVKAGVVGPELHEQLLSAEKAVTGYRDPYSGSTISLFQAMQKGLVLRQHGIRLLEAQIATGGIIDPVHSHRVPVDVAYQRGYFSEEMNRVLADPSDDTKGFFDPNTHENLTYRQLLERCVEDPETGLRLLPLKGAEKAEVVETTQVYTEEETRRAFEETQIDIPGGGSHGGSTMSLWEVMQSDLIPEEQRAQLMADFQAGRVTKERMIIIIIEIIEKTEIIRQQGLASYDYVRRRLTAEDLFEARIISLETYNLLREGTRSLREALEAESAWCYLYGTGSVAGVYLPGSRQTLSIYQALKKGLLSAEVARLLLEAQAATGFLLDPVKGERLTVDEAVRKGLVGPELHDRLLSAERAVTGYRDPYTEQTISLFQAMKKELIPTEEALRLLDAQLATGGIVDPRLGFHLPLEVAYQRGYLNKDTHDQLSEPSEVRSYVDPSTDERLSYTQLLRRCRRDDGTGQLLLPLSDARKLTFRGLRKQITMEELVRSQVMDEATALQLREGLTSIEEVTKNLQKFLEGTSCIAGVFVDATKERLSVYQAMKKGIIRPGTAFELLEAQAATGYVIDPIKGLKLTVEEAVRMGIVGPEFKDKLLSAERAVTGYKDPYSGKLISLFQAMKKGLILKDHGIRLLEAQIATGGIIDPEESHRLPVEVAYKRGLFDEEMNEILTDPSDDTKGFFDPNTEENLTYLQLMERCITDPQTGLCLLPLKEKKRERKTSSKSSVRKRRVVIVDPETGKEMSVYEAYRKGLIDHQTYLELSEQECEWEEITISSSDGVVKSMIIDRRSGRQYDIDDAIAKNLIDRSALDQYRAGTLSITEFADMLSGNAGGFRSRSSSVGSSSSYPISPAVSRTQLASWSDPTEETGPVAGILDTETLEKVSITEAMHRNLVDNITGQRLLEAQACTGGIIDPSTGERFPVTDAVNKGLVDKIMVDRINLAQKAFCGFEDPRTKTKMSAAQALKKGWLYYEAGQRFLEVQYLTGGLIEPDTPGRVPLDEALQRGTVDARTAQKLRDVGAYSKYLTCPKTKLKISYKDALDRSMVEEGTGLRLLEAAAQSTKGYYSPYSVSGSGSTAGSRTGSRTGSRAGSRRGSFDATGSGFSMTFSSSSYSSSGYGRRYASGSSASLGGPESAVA
Sequence of UniProt P69905 (P69905 whole entry): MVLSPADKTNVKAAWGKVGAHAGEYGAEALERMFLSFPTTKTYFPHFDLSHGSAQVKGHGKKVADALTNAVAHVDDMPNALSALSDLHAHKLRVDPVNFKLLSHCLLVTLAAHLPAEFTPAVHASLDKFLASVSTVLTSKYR
Sequence of UniProt O15260 (O15260 whole entry): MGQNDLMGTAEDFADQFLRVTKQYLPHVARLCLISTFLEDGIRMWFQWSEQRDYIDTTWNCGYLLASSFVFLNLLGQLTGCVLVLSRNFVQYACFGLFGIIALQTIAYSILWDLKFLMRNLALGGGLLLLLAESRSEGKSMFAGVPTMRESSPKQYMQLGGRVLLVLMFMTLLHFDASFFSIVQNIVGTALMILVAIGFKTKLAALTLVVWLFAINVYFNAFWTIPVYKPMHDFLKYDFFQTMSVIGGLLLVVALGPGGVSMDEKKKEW

| Target | lysine labeling ratio R10:1 |
| --- | --- |
| CD63 (lysine site: K194) (UniProt P08962) | 2.39 |
| CDH2 (lysine site: K223) (UniProt P19022) | 2.63 |
| ITGAV (lysine site: K535) (UniProt P06756) | 1.58 (active) |
| UniProt Q9NYQ7 (lysine site: K2131) | 1.56 (active) |
| DDX3X (lysine site: K66) (UniProt O00571) | 1.78 (active) |
| HSPD1 (lysine site: K301) (UniProt P10809) | 2.58 |
| HBA1 (lysine site: K17) (UniProt P69905) | 3.74 |
| COPA (lysine site: K480) (UniProt P53621) | 4.64 |
| SEMA3C (lysine site: K416) (UniProt Q99985) | 2.36 |
| UniProt P55072 (lysine site: K148) | 5.57 |
| UniProt O95980 (lysine site: K684) | 1.24 (active) |
| SHMT2 (lysine site: K409) (UniProt P34897) | 2.98 |
| UniProt P05787 (lysine site: K8) | 5.03 |
| P4HB (lysine site: K328) (UniProt P07237) | 1.54 (active) |
| ALDOA (lysine site: K111) (UniProt P04075) | 4.71 |
| FBL (lysine site: K131) (UniProt P22087) | 2.15 |
| CCT3 (lysine site: K222) (UniProt P49368) | 2.19 |
| AGRN (lysine site: K1708) (UniProt O00468) | 2.99 |
| PEBP1 (lysine site: K113) (UniProt P30086) | 2.7 |
| IGF2R (lysine site: K808) (UniProt P11717) | 5.23 |

| Target | lysine labeling ratio R10:1 |
| --- | --- |
| HNRNPM (lysine site: K381) (UniProt P52272) | 5.22 |
| PLOD2 (lysine site: K593) (UniProt O00469) | 1.21 (active) |
| UniProt P25705 (lysine site: K132) | 1.76 (active) |
| CD97 (lysine site: K422) (UniProt P48960) | 2.07 |
| SURF4 (lysine site: K22) (UniProt O15260) | 3.81 |
| ITGA6 (lysine site: K953) (UniProt P23229) | 3.1 |
| LDLR (lysine site: K596) (UniProt P01130) | 1.28 (active) |
| ITIH1 (lysine site: K125) (UniProt P19827) | 4.42 |
| PPIB (lysine site: K186) (UniProt P23284) | 3.18 |
| NEGR1 (lysine site: K98) (UniProt Q7Z3B1) | 5.29 |
| HSPA9 (lysine site: K121) (UniProt P38646) | 1.51 (active) |
| UniProt Q15149 (lysine site: K2277) | 0.748 (active) |
| EGFR (lysine site: K500) (UniProt P00533) | 12.8 |
| PNN (lysine site: K157) (UniProt Q9H307) | 1.95 (active) |
| ATAD3B (lysine site: K214) (UniProt Q5T9A4) | 2.61 |
| PLS3 (lysine site: K335) (UniProt P13797) | 0.765 (active) |
| SLC25A4 (lysine site: K245) (UniProt P12235) | 1.72 (active) |
| FRAS1 (lysine site: K380) (UniProt Q86XX4) | 2.25 |
| IQGAP1 (lysine site: K104) (UniProt P46940) | 2.32 |
| PCMT1 (lysine site: K125) (UniProt P22061) | 1.38 (active) |
